# Experimental data as given in PubChem BioAssay AID1209 (Sanford-Burnham Center for Chemical Genomics, 2008).
# The whole screen tested about 190,000 compounds, of which about 810 (0.43%) were called active. Cut-off read from the data, not from the text of the source: active = inhibition above about 50%; inactive = the rest. The sample as a whole holds a higher share of actives than the screen did.
# Target: Mannose-6-phosphate isomerase (Homo sapiens) (UniProt P34949)
# Assay: MPI enzyme activity inhibition – biochemical, fluorescence intensity, coupled assay, primary screen (AID 1209);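 note: plate controls were DMSO vehicle for no effect and wells lacking substrate for full effect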
# Conditions: purified PMI enzyme, at 20 µM, hits give high values
# Mannose-6-phosphate isomerase (Homo sapiens), sequence (P34949 whole entry, looked up): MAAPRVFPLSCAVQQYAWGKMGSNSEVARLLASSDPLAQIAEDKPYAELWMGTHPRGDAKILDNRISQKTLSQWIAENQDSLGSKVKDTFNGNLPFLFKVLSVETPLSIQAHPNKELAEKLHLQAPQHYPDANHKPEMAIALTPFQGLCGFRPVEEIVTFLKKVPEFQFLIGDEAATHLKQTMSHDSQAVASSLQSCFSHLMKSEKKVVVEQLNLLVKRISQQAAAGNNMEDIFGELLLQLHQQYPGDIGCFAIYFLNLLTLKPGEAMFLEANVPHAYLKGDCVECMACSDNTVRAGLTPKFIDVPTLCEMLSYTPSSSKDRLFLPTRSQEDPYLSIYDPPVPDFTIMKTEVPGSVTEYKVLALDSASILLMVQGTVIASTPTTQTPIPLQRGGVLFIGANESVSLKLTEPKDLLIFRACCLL
row,Compound,inhibition
1,Cc1ccccc1Cn1ccc(NC(=O)c2cnn3cccnc23)n1,10.4% (inactive)
2,COc1cccc(-c2nc(CS(=O)(=O)CC(=O)Nc3cccc(C)c3C)c(C)o2)c1,7.1% (inactive)
3,c1ccc2c(c1)nc(N1CCN(C3CCCCC3)CC1)c1nnnn12,4.7% (inactive)
4,COc1cc(/C=C/C(=O)OCC(=O)Nc2cc(C(F)(F)F)ccc2N2CCOCC2)ccc1O,13% (inactive)
5,COc1ccc(C(=O)c2cnc(/N=C/N(C)C)s2)cc1,14.2% (inactive)
6,Cc1cc(=O)n2ccsc2n1,7.1% (inactive)
7,CC1=NN(c2ccccc2)C(=O)/C1=C/C=C/C=C/N(C)C,50.1% (active)
8,Cc1ccc(C(=O)Nc2ccc(SC(F)F)cc2)s1,-11.4% (inactive)
9,CCOC(=O)N1CCN(C(=O)C2CCN(S(=O)(=O)N(CC)CC)CC2)CC1,-12% (inactive)
10,CC(C)c1ccc(O)c(NC(=S)NC(=O)CCc2ccccc2)c1,12.8% (inactive)
11,CC(C)(C)c1cc(=O)n(-c2ccccc2)[nH]1,64.7% (active)
12,CN(C(=O)c1ccccn1)C1(C(=O)NC2CCCCC2)CCCCC1,-7.7% (inactive)
13,Cc1c(C)n(C(=O)CN2CCC(C(N)=O)CC2)c2ccccc12,7.2% (inactive)
14,CCOC(=O)C1CCN(Cc2ccc(O)c3ncccc23)CC1,67% (active)
15,COc1ccc(/C=C2\CC/C(=C\c3ccc(OC)c(OC)c3)C2=O)cc1OC,25.9% (inactive)
16,C/C(=N\NC(=O)C(c1ccccc1)c1ccccc1)c1ccccn1,-5% (inactive)
17,Nc1ccccc1Oc1c(F)c(F)c(Oc2ccccc2N)c(F)c1F,18.8% (inactive)
18,CCC1=C/C(=C/c2sc3ccccc3[n+]2CC)CC(C)(C)C1,-60.6% (inactive)
19,CC/C(C)=N\N=C\c1c(O)n(CC)c2cc(C3=NNC(=O)CC3)ccc12,-47.5% (inactive)
20,CNC(=O)/C(C#N)=C/c1ccc(-c2ccc(OC)cc2[N+](=O)[O-])o1,28.2% (inactive)
21,Cc1c(Br)c([N+](=O)[O-])nn1CC(=O)Nc1ccccn1,7.8% (inactive)
22,CCN(C(=S)Nc1ccc(Oc2ccccc2)cc1)c1ccccc1,3.3% (inactive)
23,CCOC(=O)c1[nH]c2ccc(OC)cc2c1NC(=O)/C=C/c1ccc2c(c1)OCO2,-2.7% (inactive)
24,O=C(COC(=O)c1ccccc1Br)NCCC1=CCCCC1,5.8% (inactive)

row,Compound,inhibition
1,COc1ccc(C2CC(=O)N3CN(c4ccccc4F)CSC3=C2C#N)cc1OC (stereo unspecified),34.9% (inactive)
2,COc1ccccc1CNc1ccc(C(=O)O)cc1,1.8% (inactive)
3,COc1ccc(-c2nc(CSCC(=O)NC3CCCc4ccccc43)c(C)o2)cc1 (stereo unspecified),7% (inactive)
4,COc1ccccc1NC(C)C(=O)Nc1ccc(C(C)=O)cc1 (stereo unspecified),19.5% (inactive)
5,CCOC(=O)Cc1csc(NC(=O)Nc2cccc(Cl)c2)n1,-0.4% (inactive)
6,Cc1ccc(NC2=C/C(=N\S(=O)(=O)c3cccs3)c3ccccc3C2=O)c(C)c1,0.2% (inactive)
7,C/C(=C\C(=O)OCC(=O)NCc1ccccc1)C(=O)OCC(=O)NCc1ccccc1,6% (inactive)
8,Oc1ccc(/C=N/Nc2cc(N3CCOCC3)nc(N3CCOCC3)n2)cc1O,76.8% (active)
9,Clc1ccccc1Sc1cnc2ccccc2n1,0.9% (inactive)
10,COc1ccc(NC(=S)N(Cc2cccc(Br)c2)CC2CCC(C(=O)O)CC2)cc1 (stereo unspecified),-6.9% (inactive)
11,O=C(Nc1nc2ccc(S(=O)(=O)N3CCCC3)cc2s1)C1CCCCC1,7.3% (inactive)
12,COCC(=O)N(C)c1nnc(-c2cnccn2)s1,-3.9% (inactive)
13,CCCC(=O)OCCNc1cc(SCCC(=O)OC)c2nonc2c1[N+](=O)[O-],81.2% (active)
14,COc1cc(N=C(N)N=C(N)N)cc(OC)c1,-0.7% (inactive)
15,CCN(C(=O)c1cn(CC)c(=O)c2cc(OC)c(OC)cc12)c1ccccc1C,5.3% (inactive)
16,CC(C)C(NC(=O)c1ccco1)C(=O)NCC(c1ccco1)N(C)C (stereo unspecified),-3.6% (inactive)
17,COc1cc(OC)cc(C(=O)NNC(=S)Nc2ccc(S(N)(=O)=O)cc2)c1,-10.4% (inactive)
18,O=C(NCc1ccco1)c1ccccc1-c1ccc(C(F)(F)F)cc1,4.9% (inactive)
19,c1cc2nnnn2nc1N1CCCCC1,-6.5% (inactive)
20,CCOc1ccccc1NC(=O)C1CCN(S(=O)(=O)c2c(C)nn(C)c2C)CC1,112% (active)
21,CN1CCc2nc(SCC(=O)Nc3cccc(F)c3)c(C#N)c(-c3cccs3)c2C1,35% (inactive)
22,CCOC(=O)Cc1csc(SCn2nnc3ccccc3c2=O)n1,1.9% (inactive)
23,OCCC1CN(Cc2cnc(-c3cccc4ccccc34)nc2)CCN1C1CCCCC1 (stereo unspecified),13.3% (inactive)
24,Oc1ccc(-c2cn3c(n2)SCC3)cc1,-8.6% (inactive)

row,Compound,inhibition
1,Cc1ccc(S(=O)(=O)N(C)C)cc1NC(=S)Nc1ccc2cn[nH]c2c1,55.4% (active)
2,COc1ccccc1NC(=S)N1CCC(C(=O)c2ccc(F)cc2)CC1,1.3% (inactive)
3,Cc1ccc(/C=N/n2c(C)nnc2C)cc1,3.6% (inactive)
4,S=C(c1ccc(-c2ccccc2Cl)o1)N1CCCCC1,10.9% (inactive)
5,CSc1cccc(NC(=S)N2CCC(N(C)C3CCCCC3C)CC2)c1 (stereo unspecified),-2.7% (inactive)
6,COc1ccc(/C=C/C(=O)OCC(=O)Nc2c(C)cccc2C)cc1,-7.6% (inactive)
7,O=C(O)CN1C(=O)/C(=C/c2ccc(SCc3ccccc3)o2)SC1=S,85.2% (active)
8,CCCCCCSc1nnc(-c2cnn(-c3ccccc3)c2-n2cccc2)n1C,16.4% (inactive)
9,Cc1ccc(S(=O)(=O)CCC(=O)Nc2ccc(F)cc2)cc1,6.5% (inactive)
10,CC(=O)Nc1ccc(/C=N/Nc2nc3ccccc3[nH]2)cc1,20.8% (inactive)
11,O=C(COC(=O)Cc1ccc(Br)cc1)NC1CCCCC1,-3.4% (inactive)
12,C/C(=N\NC(=O)COc1ccc(C(C)(C)C)cc1)c1ccc2c(c1)OCCO2,19% (inactive)
13,O=S(=O)(Nc1ccc(N2CCCCC2)cc1)c1ccccc1,17% (inactive)
14,COc1cc2c(C#N)c(N3CCN(C)CC3)nc(N)c2c(N)n1,42.5% (inactive)
15,CCOCCCNC(=O)CCC(=O)NNc1nc2ccccc2c2nc(C)nn12,57.5% (active)
16,C/C(=C\C(=O)c1ccccc1)NNc1nc2ccccc2s1,-3.4% (inactive)
17,CCCCNC(=S)Nc1cccc2cnccc12,5.6% (inactive)
18,CCN1/C(=N\N)c2cccc3cccc1c23,-48% (inactive)
19,COC(=O)C1=C(C(=O)OC)SC(=C2C(=S)C(C)(C)N(C(=O)CC(C)C)c3ccccc32)S1,38.8% (inactive)
20,C/C(=N/NC(=O)c1ccncc1)c1c[nH]c2ccccc12,-0.2% (inactive)
21,O=C(C1=C[C@@H](C2CCCCC2)C[C@@H](OCc2ccc(CO)cc2)O1)N1CCN(Cc2ccc3c(c2)OCO3)CC1,19.6% (inactive)
22,O=C(Nc1ccc(Br)cc1)c1ccccc1CC[N+](=O)[O-],17.3% (inactive)
23,COc1cc(/C=C(\NC(=O)c2ccccc2)C(=O)Nc2cccc(O)c2)c([N+](=O)[O-])cc1OC,9.6% (inactive)
24,O=C(Nc1cc(N2CCOCC2)ncn1)NC1(C(F)(F)F)Oc2ccc(Cl)cc2O1 (stereo unspecified),74.1% (active)

row,Compound,inhibition
1,CCOC(=O)c1sc(=S)n(-c2ccc(F)c(F)c2)c1N,27% (inactive)
2,COc1ccc2ccccc2c1C1CC(=O)N2CN(C)CSC2=C1C#N (stereo unspecified),54.3% (active)
3,Cc1ccc(-n2c(N)c(C(=O)N3CCCCC3)sc2=S)cc1,22.6% (inactive)
4,Cc1cc(SCC(=O)N/N=C/c2ccc(O)c(O)c2O)c(C)cc1Br,79.9% (active)
5,Cc1ccc(Cn2c(C(=O)O)cc3sccc32)cc1,-7.2% (inactive)
6,O=C(NCC1CC1)c1ccc(Nc2nc3ccc(Br)cc3[nH]2)cc1,84% (active)
7,O=c1cc(-c2ccc(O)cc2)oc2cc(O)c(C3OC(CO)C(O)C(O)C3O)c(O)c12 (stereo unspecified),7.9% (inactive)
8,COc1cccc(Nc2nc(CC(C)=O)ns2)c1,-2% (inactive)
9,CCC(=O)Nc1ccc(OCc2nc3ccccc3s2)cc1,25% (inactive)
10,CCOC(=O)c1c(C)oc2c1c(CN1CCN(CCO)CC1)c(O)c1ccccc12,57.7% (active)
11,COc1ccc(C2CC2/C(C)=N/OC(=O)c2ccc(F)cc2)cc1 (stereo unspecified),73.5% (active)
12,CC(=O)Nc1nc(NC(=O)/C=C/c2ccccc2)n(-c2ccccc2)n1,-31.3% (inactive)
13,O=S1(=O)CC(O)C(NCc2ccco2)C1 (stereo unspecified),-0.2% (inactive)
14,CC(=O)Oc1cccc(N2C(=O)c3ccc(C(=O)O)cc3C2=O)c1,-31.5% (inactive)
15,CC(=O)Nc1nc(SCc2ccc(Cl)cc2Cl)n[nH]1,2% (inactive)
16,CCC(CC)=C(C#N)C(=O)NC1CCCCC1,-12.5% (inactive)
17,O=C(Cc1ccc(Cl)cc1)Nc1cccc(S(=O)(=O)Nc2ccccc2F)c1,23.4% (inactive)
18,CCc1ccc(NC(=O)c2ccccc2SC)cc1,7.2% (inactive)
19,COc1ccc(CN(CC2CCC(C(=O)O)CC2)C(=S)Nc2ccccc2OC)cc1 (stereo unspecified),-7.5% (inactive)
20,CCOc1cc(/C=C2/C(=O)N(c3ccccc3)N=C2C)ccc1OC(=O)c1cccs1,13.1% (inactive)
21,COC(=O)c1ccc(C2C(Oc3ccc(OC)cc3)C(=O)N2CCc2ccc(OC)c(OC)c2)cc1 (stereo unspecified),52% (active)
22,Cc1ccc(Cn2c(=O)sc3ccccc3c2=O)cc1,18.9% (inactive)
23,Cc1ccc(O)c(CNc2cccc3cccnc23)c1,34.8% (inactive)
24,O=C(OCc1nnc(-c2ccccc2)o1)c1cc(F)c(F)cc1Cl,2.5% (inactive)
